This is part of a sample that, as a whole, favours compounds with a hit. Of some 83,000 tested, about 20% had one in any assay.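 Testing used 96-well plates and a 48-hour single-concentration exposure. Example: -40 means 40% of the starting cells died.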 Values without a mark were called inactive. Calls of active or inactive are those of the source. How the source made its calls: active means growth percent below 10; inactive means the rest.
These molecules were tested on HL-60(TB) leukemia (assay: NCI-60 one-dose screen, 48 h (100 = growth as untreated, 0 = no growth, -100 = all killed)). Details: 10 µM unless noted.

Compound	growth
Cc1cc(C)c(S(=O)(=O)/N=c2/n(-c3ccccc3)nc3n2CCN3C2=NCCN2)c(C)c1	82.8%
NC(CSC(c1ccccc1)(c1ccccc1)c1ccccc1)C(=O)O (stereo unspecified)	-0.908% (active)
C=C1C(=O)O[C@H]2[C@H]1CC/C(C=Nc1ccc(C(F)(F)F)cc1N)=C\CC[C@@]1(C)O[C@@H]21	-7.77% (active)
CC[C@H](CC[C@@H](C)[C@H]1CC[C@H]2[C@@H]3/C(=C/c4cccnc4)C(=O)C4=CC(=O)CC[C@]4(C)[C@H]3CC[C@]12C)C(C)C	64.6%
O=C(NCCc1c[nH]c2ccccc12)C1Cc2ccccc2CN1C(=O)c1ccco1 (stereo unspecified)	82.8%
[N-]=[N+]=NCc1cccc(/C(O)=C/C(=O)C(=O)O)c1	17.3%

Source: PubChem BioAssay (NCI)
